{"source": "PubChem BioAssay AID504332", "about": "(National Center for Advancing Translational Sciences (NCATS), 2011)", "note": "“And” between values parts separate entries of the source, which are not always exact repeats. Equal entries are not always repeated. Out of some 350,000 compounds screened, about 31,000 (8.9%) were called active. Inconclusive results (about 15%) are left out. This is one part of a sample in which actives are shown more often than they occur. A number with no mark means an inactive call. Calls come from the whole dose curve; as a rule, active = well fitted inhibition curve with a large enough effect; inconclusive = small, poorly fitted or top-dose-only effect; inactive = no such curve, though single readings can be large or run the other way. % is set by controls: 0 for no effect and ±100 for the full control effect; potency is the fitted concentration of half-maximal effect."}
{"molecular_target": "Histone-lysine N-methyltransferase EHMT2 (Homo sapiens) (UniProt Q96KQ7)", "sequence (Q96KQ7 913-1193 limits assumed)": "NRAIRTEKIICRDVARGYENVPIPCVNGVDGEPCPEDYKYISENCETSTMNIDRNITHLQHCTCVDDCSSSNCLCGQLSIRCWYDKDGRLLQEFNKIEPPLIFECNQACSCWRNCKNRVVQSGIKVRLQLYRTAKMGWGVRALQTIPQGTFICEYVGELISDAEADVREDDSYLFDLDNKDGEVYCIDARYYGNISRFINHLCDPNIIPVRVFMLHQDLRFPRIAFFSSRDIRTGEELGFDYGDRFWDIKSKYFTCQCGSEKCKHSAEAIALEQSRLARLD", "test": "qHTS Assay for Inhibitors of Histone Lysine Methyltransferase G9a; note: nearly all actives have a fitted effect of over 75% in size", "conditions": "G9a H3K9 monomethylation, AlphaScreen, 2 h; series mostly up to 102 µM; activity, negative = inhibition: at the top concentration", "method_in_brief": "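Signal arises when biotinylated H3K9 peptide, once monomethylated, bridges streptavidin donor and antibody-captured acceptor beads. Enzyme at 20 nM was preincubated 15 min with test compounds; peptide 500 nM and SAM 20 uM then reacted for 2 h.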"}
{"smiles": "CCN(CC)C(=O)c1ccc(NC(=O)c2sccc2-c2ccccc2)cc1", "activity, negative = inhibition": "-8.18%"}
{"smiles": "CN(C)C(=O)Oc1cc(=O)n2c3c(cccc13)CCC2", "activity, negative = inhibition": "-1.41% [at 59 µM]"}
{"smiles": "COc1cccc(C(=O)N2C[C@H]3C[C@@H](C2)c2cccc(=O)n2C3)c1", "activity, negative = inhibition": "1.87% [at 12.7 µM]"}
{"smiles": "CC12CN3CC(C)(CN(C1)C3c1cccs1)C2", "note": "(configuration not stated)", "activity, negative = inhibition": "-3.29%"}
{"smiles": "NC(=O)Nc1cccc(C(F)(F)F)c1", "activity, negative = inhibition": "2.76% [at 59 µM]"}
{"smiles": "CN(C)C(=O)Oc1ccc(NC(=O)N2CCOCC2)cc1", "activity, negative = inhibition": "53.9%"}
{"smiles": "COc1ccccc1N=Nc1c(O)[nH]c(=S)[nH]c1=O", "Potency": "39.8 µM (active)"}
{"smiles": "CCCn1c(C(=O)c2ccccc2OC)nc2ccccc21", "activity, negative = inhibition": "1.61%"}
{"smiles": "COC(=O)C1=C(c2ccc(F)cc2F)C[C@@H]2CC[C@H]1N2C(=O)NC1CC1", "activity, negative = inhibition": "2.71% [at 0.501 µM]"}
{"smiles": "C/C(CCc1c[nH]c2ccccc12)=N\\O", "activity, negative = inhibition": "13.7% [at 12.7 µM]"}
{"smiles": "Cn1c(C(=O)N2CCC(C(=O)N3CCC4(CC3)OCCO4)CC2)cc2sccc21", "activity, negative = inhibition": "-21%"}
{"smiles": "CCN1C[C@]2(COC)C(O)C[C@H](OC)[C@@]34C5C[C@]6(O)C(OC)C(O)[C@](OC(C)=O)(C5C6OC(=O)c5ccccc5)C(C(OC)C23)C14", "note": "(some centres not stated)", "activity, negative = inhibition": "-10.7% [at 2.33 µM]"}
{"smiles": "CC(C)c1ccc(O)c(CN2CCN(c3ccccc3)CC2)c1", "activity, negative = inhibition": "1.64%"}
{"smiles": "O=C1c2ccccc2NC(c2ccccc2O)N1NS(=O)(=O)c1ccccc1", "note": "(configuration not stated)", "activity, negative = inhibition": "-19.9%"}
{"smiles": "C/C=C/CC1(CC)C(=O)NC(=S)NC1=O", "activity, negative = inhibition": "-10.4%"}
{"smiles": "Cc1cccc(-n2c(O)c(C=NC34CN5CN(CN(C5)C3)C4)c(=O)[nH]c2=O)c1", "Potency": "50.1 µM (active)"}
{"smiles": "Cn1cc(/C=C/c2nc3ccccc3c(=O)n2-c2ccccc2)c2ccccc21", "activity, negative = inhibition": "-33.2% [at 59 µM]"}
{"smiles": "CCCCCn1c(=O)c(C(=O)NCc2ccccn2)c(O)c2ccccc21", "activity, negative = inhibition": "106% [at 59 µM]"}
{"smiles": "CC1=C2C(=O)C3C(CC=C4CC(OC5OC(O)C(O)C(O)C5CO)CCC43C)C2CCC12OC1CC(C)CNC1C2C", "note": "(configuration not stated)", "activity, negative = inhibition": "-0.0918%"}
{"smiles": "CN(C)[C@@H]1C(=O)C(C(N)=O)=C(O)[C@@]2(O)C(=O)C3=C(O)c4c(O)cccc4[C@@](C)(O)C3CC12", "note": "(some centres not stated)", "Potency": "22.4 µM (active)"}
{"smiles": "Fc1ccc(N2CCN(Cc3ccc4c(c3)OCO4)CC2)cc1", "Potency": "8.91 µM (active)"}
{"smiles": "CSc1ccc(C(=O)C2CCCN(Cc3ccn[nH]3)C2)cc1", "note": "(configuration not stated)", "activity, negative = inhibition": "-40.8%"}
{"smiles": "COc1cccc(N2C(=O)NC(=O)/C(=C\\c3cn(C)c4ccccc34)C2=O)c1", "activity, negative = inhibition": "-16.1%"}
{"smiles": "COC(=O)c1ccc2[se]c(CC3CCCCC3)c(I)c2c1", "activity, negative = inhibition": "-2.16% [at 59 µM]"}
{"smiles": "COc1ccc(C2NCc3ccc4c(c3-n3cccc32)OCO4)cc1OC", "note": "(configuration not stated)", "activity, negative = inhibition": "0.908% [at 12.7 µM]"}
{"smiles": "CNC(=O)O/N=C(\\N)Cc1csc2ccccc12", "activity, negative = inhibition": "20.1% [at 59 µM]"}
{"smiles": "Cc1cc(C)cc(NC(=S)NC2CC3CCCC(C2)N3Cc2cccs2)c1", "note": "(configuration not stated)", "activity, negative = inhibition": "-45.2% [at 59 µM]"}
{"smiles": "N#CC(C#N)=Cc1cc(O)c(O)c([N+](=O)[O-])c1", "Potency": "14.1 µM (active) and 15.8 µM (active)"}
{"smiles": "O=S(=O)(Nc1ccc2[nH]ncc2c1)c1ccccc1Cl", "Potency": "22.4 µM (active)"}
{"smiles": "COc1ccc(-c2nc(CS(=O)CC(=O)N3CCC4(CC3)OCCO4)c(C)o2)cc1", "note": "(configuration not stated)", "activity, negative = inhibition": "-4.28% [at 12.7 µM]"}
{"smiles": "Fc1ccc(C2N3CCCN23)cc1", "note": "(configuration not stated)", "activity, negative = inhibition": "-3.98%"}
{"smiles": "CCOC(=O)C1(Cc2ccc(Cl)cc2)CCN(C(C)CCn2cccn2)CC1", "note": "(configuration not stated)", "activity, negative = inhibition": "-32.7%"}
{"smiles": "OC(CNC1CCCCC1)c1ccccc1", "note": "(configuration not stated)", "activity, negative = inhibition": "2.5% [at 12.7 µM]"}
{"smiles": "COc1ccc(C(=O)CC2C(=O)N(C)C(=O)N(C)C2=O)cc1", "Potency": "2.24 µM (active)"}
{"smiles": "CCOCCc1c(O)[nH]c(=S)[nH]c1=O", "activity, negative = inhibition": "5.61%"}
{"smiles": "c1ccc(CCNC2CCCCCC2)cc1", "Potency": "7.08 µM (active)"}
{"smiles": "CCN1CCN(c2ccc([N+](=O)[O-])cc2C#N)CC1", "activity, negative = inhibition": "-50%"}
{"smiles": "O=C(COc1ccc2ccccc2c1)N1CCN(Cc2ccncc2)CC1", "Potency": "6.31 µM (active)"}
{"smiles": "CCCCCCCCCCCCCC(=O)O[C@@H]1[C@@H](C)[C@@]2(O)[C@@H](C=C(CO)C[C@]3(O)C(=O)C(C)=C[C@@H]23)[C@@H]2C(C)(C)[C@]12OC(C)=O", "activity, negative = inhibition": "8.77% [at 59 µM]"}
{"smiles": "CC1=CC(=Cc2sc3ccccc3[n+]2C)C=C(C)O1", "Potency": "50.1 µM (active)"}
{"smiles": "O=C(CCC(=O)N1C[C@H]2C[C@@H](C1)c1cccc(=O)n1C2)NCc1ccccc1C(F)(F)F", "activity, negative = inhibition": "12.2% [at 0.501 µM]"}
{"smiles": "COc1ccccc1-c1[se]c2ccccc2c1I", "activity, negative = inhibition": "71.9% [at 59 µM]"}
{"smiles": "CCNC[C@H](O)c1cccc(O)c1", "activity, negative = inhibition": "5.63% [at 21.5 µM]"}
{"smiles": "C[C@@]12CC[C@H]3[C@@H](CC[C@]4(O)C[C@H](O)CC[C@@]34C=O)[C@]1(O)CC[C@@H]2C1=CC(=O)OC1", "activity, negative = inhibition": "21.4% [at 21.5 µM]"}
{"smiles": "CCOC(=O)C(O)(c1ccc(NC(=O)c2ccco2)c(OC)c1)C(F)(F)F", "note": "(configuration not stated)", "activity, negative = inhibition": "-45.5% [at 2.33 µM]"}
{"smiles": "CN1CCN(C(=O)COc2ccc(C(C)(C)C)cc2Br)CC1", "activity, negative = inhibition": "-8.26%"}
{"smiles": "CCCCCCN=C(CC)c1c(O)n(CCCC)c(=O)[nH]c1=O", "activity, negative = inhibition": "-24.6% [at 12.7 µM]"}
{"smiles": "CC[N+](C)(CC)CCC[n+]1c(-c2ccccc2)c2cc(N)ccc2c2ccc(N)cc21", "Potency": "5.01 µM (active)"}
{"smiles": "c1cc2c(cc1CCNC1CCCCCC1)OCO2", "Potency": "8.91 µM (active)"}
{"smiles": "O=C(Cn1c(=O)n(CC2CS2)c2ccccc21)N1CCCCC1", "note": "(configuration not stated)", "activity, negative = inhibition": "-40.4%"}
{"smiles": "CCc1nc2ccccc2c(=O)n1-c1cccc(OC)c1", "activity, negative = inhibition": "-1.25% [at 59 µM]"}
{"smiles": "C=Cn1ccnc1P(=S)(c1cc(N(CC)CC)ns1)c1nccn1C=C", "activity, negative = inhibition": "-9.17% [at 59 µM]"}
